In PubChem BioAssay AID1159580 (chemical genetic matrix, 2015):
“And” between values parts separate entries of the source, which are not always exact repeats. Equal entries are not always repeated. Screen size: about 5,500 compounds; about 2,000 (36%) were called active. Roughly 18% stayed inconclusive and do not appear here. Cut-off read from the data, not from the text of the source: active = normalized growth mostly below about 0.91 (no sharp cut-off); inconclusive = no clear call, values can overlap the other calls; inactive = mostly above about 0.92. Some of the results follow.

Test: chemical genetic growth profiling, strain panel (AID 1159580);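 note: tested at 20 µM; growth read once vehicle control cultures reached saturation at 30 °C; 1 = growth at the plate median or of vehicle wells; lower values mean less growth of the strain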
Settings: growth OD

Measured: normalized growth

CN1C(=O)CCS(=O)(=O)C1c1ccc(Cl)cc1 (stereo unspecified)
inactive: S. cerevisiae deletion strains, locus YJR075W, strain HOC1, active compounds read low 1.04 and 1.02 | S. cerevisiae deletion strains, locus YKL009W, strain mrt4, active compounds read low 1.03 | S. cerevisiae deletion strains, locus YKL068W, active compounds read low 1.01 | S. cerevisiae deletion strains, locus YKL085W, strain MDH1 (second series), active compounds read low 1.01 | S. cerevisiae deletion strains, locus YKL085W, strain MDH1, active compounds read low 1.01 | S. cerevisiae deletion strains, locus YKL160W, strain elf1, active compounds read low 1.02 | S. cerevisiae deletion strains, locus YKL190W, strain CNB1, active compounds read low 1.01 | S. cerevisiae deletion strains, locus YKR001C, strain vps1, active compounds read low 1.01 | S. cerevisiae deletion strains, locus YKR026C, strain gcn3, active compounds read low 0.976 | S. cerevisiae deletion strains, locus YKR091W, strain srl3, active compounds read low 0.984 | S. cerevisiae deletion strains, locus YLL001W, strain dnm1, active compounds read low 0.979 | S. cerevisiae deletion strains, locus YLL026W, active compounds read low 0.999 | S. cerevisiae deletion strains, locus YLL041C, strain sdh2, active compounds read low 0.984 | S. cerevisiae deletion strains, locus YLR027C, strain aat2, active compounds read low 0.998 | S. cerevisiae deletion strains, locus YLR039C, strain RIC1, active compounds read low 1.04 | S. cerevisiae deletion strains, locus YLR058C, strain SHM2, active compounds read low 1.01 | S. cerevisiae deletion strains, locus YLR102C, strain apc9, active compounds read low 1.01 | S. cerevisiae deletion strains, locus YLR113W, strain HOG1, active compounds read low 0.99 | S. cerevisiae deletion strains, locus YLR221C, strain rsa3, active compounds read low 0.978 | S. cerevisiae deletion strains, locus YLR258W, strain gsy2, active compounds read low 0.988 | S. cerevisiae deletion strains, locus YLR262C, strain YPT6 (second series), active compounds read low 0.987 | S. cerevisiae deletion strains, locus YLR262C, strain YPT6, active compounds read low 1.06 | S. cerevisiae deletion strains, locus YLR268W, strain sec22, active compounds read low 1.06 | S. cerevisiae deletion strains, locus YLR320W, strain mms22, active compounds read low 0.939 | S. cerevisiae deletion strains, locus YLR330W, strain CHS5, active compounds read low 1.01 | S. cerevisiae deletion strains, locus YLR342W, strain FKS1 (second series), active compounds read low 1.01 | S. cerevisiae deletion strains, locus YLR342W, strain FKS1, active compounds read low 1.01 | S. cerevisiae deletion strains, locus YLR357W, strain rsc2, active compounds read low 0.954 | S. cerevisiae deletion strains, locus YLR370C, strain arc18, active compounds read low 0.991 | S. cerevisiae deletion strains, locus YLR371W, strain rom2, active compounds read low 1.02 | S. cerevisiae deletion strains, locus YLR384C, strain iki3, active compounds read low 0.996 | S. cerevisiae deletion strains, locus YLR418C, strain cdc73, active compounds read low 1.02 | S. cerevisiae deletion strains, locus YML016C, strain PPZ1, active compounds read low 1.01 | S. cerevisiae deletion strains, locus YML032C, strain rad52, active compounds read low 1.04 | S. cerevisiae deletion strains, locus YML120C, strain ndi1, active compounds read low 0.948 | S. cerevisiae deletion strains, locus YML124C, strain tub3, active compounds read low 1.01 | S. cerevisiae deletion strains, locus YMR058W, strain fet3, active compounds read low 0.979 | S. cerevisiae deletion strains, locus YMR078C, strain ctf18, active compounds read low 1.02 | S. cerevisiae deletion strains, locus YMR125W, strain sto1, active compounds read low 0.982 | S. cerevisiae deletion strains, locus YMR129W, active compounds read low 0.974 | S. cerevisiae deletion strains, locus YMR205C, strain PFK2, active compounds read low 0.947 | S. cerevisiae deletion strains, locus YMR223W, strain ubp8, active compounds read low 1 | S. cerevisiae deletion strains, locus YMR231W, strain pep5, active compounds read low 0.987 | S. cerevisiae deletion strains, locus YMR263W, strain SAP30, active compounds read low 1.02 and 0.996 | S. cerevisiae deletion strains, locus YMR307W, strain GAS1, active compounds read low 1 and 0.99 | S. cerevisiae deletion strains, locus YNL067W, strain RPL9B, active compounds read low 1.03 | S. cerevisiae deletion strains, locus YNL071W, strain lat1, active compounds read low 0.979 | S. cerevisiae deletion strains, locus YNL128W, strain TEP1, active compounds read low 1.03 | S. cerevisiae deletion strains, locus YNL153C, strain GIM3, active compounds read low 1.02 and 0.995 | S. cerevisiae deletion strains, locus YNL175C, strain NOP13, active compounds read low 1.01 | S. cerevisiae deletion strains, locus YNL183C, strain NPR1, active compounds read low 0.883 | S. cerevisiae deletion strains, locus YNL197C, strain WHI3, active compounds read low 1 | S. cerevisiae deletion strains, locus YNL209W, strain ssb2, active compounds read low 0.984 | S. cerevisiae deletion strains, locus YNL224C, strain SQS1, active compounds read low 1 | S. cerevisiae deletion strains, locus YNL233W, strain BNI4, active compounds read low 1.02 | S. cerevisiae deletion strains, locus YNL248C, strain rpa49, active compounds read low 1.03 | S. cerevisiae deletion strains, locus YNL250W, strain rad50, active compounds read low 1.01 | S. cerevisiae deletion strains, locus YNL271C, strain bni1, active compounds read low 1.02 | S. cerevisiae deletion strains, locus YNL298W, strain CLA4, active compounds read low 1.02 | S. cerevisiae deletion strains, locus YNL307C, strain MCK1, active compounds read low 1.01 | S. cerevisiae deletion strains, locus YNL322C, strain KRE1 (second series), active compounds read low 1 | S. cerevisiae deletion strains, locus YNL322C, strain KRE1, active compounds read low 1.01 | S. cerevisiae deletion strains, locus YNR049C, strain mso1, active compounds read low 0.992 | S. cerevisiae deletion strains, locus YNR052C, strain pop2, active compounds read low 1.02 | S. cerevisiae deletion strains, locus YOL006C, strain TOP1, active compounds read low 1.1 | S. cerevisiae deletion strains, locus YOL012C, strain htz1 0.9 | S. cerevisiae deletion strains, locus YOL147C, strain pex11, active compounds read low 1.01 | S. cerevisiae deletion strains, locus YOR001W, strain rrp6, active compounds read low 0.94 | S. cerevisiae deletion strains, locus YOR061W, strain CKA2, active compounds read low 1.01 | S. cerevisiae deletion strains, locus YOR069W, strain VPS5, active compounds read low 1.01 | S. cerevisiae deletion strains, locus YOR070C, strain gyp1, active compounds read low 0.993 | S. cerevisiae deletion strains, locus YOR080W, strain dia2, active compounds read low 0.982 | S. cerevisiae deletion strains, locus YOR083W, strain WHI5 (second series), active compounds read low 1.03 | S. cerevisiae deletion strains, locus YOR083W, strain WHI5, active compounds read low 0.994 | S. cerevisiae deletion strains, locus YOR106W, strain vam3, active compounds read low 1.02 | S. cerevisiae deletion strains, locus YOR136W, strain idh2, active compounds read low 1.01 | S. cerevisiae deletion strains, locus YOR144C, strain elg1, active compounds read low 1.01 | S. cerevisiae deletion strains, locus YOR184W, strain ser1, active compounds read low 1.01 | S. cerevisiae deletion strains, locus YOR231W, strain MKK1, active compounds read low 0.996 | S. cerevisiae deletion strains, locus YOR265W, strain rbl2, active compounds read low 0.982 | S. cerevisiae deletion strains, locus YOR270C, strain vph1, active compounds read low 0.992 | S. cerevisiae deletion strains, locus YOR290C, strain snf2, active compounds read low 1.01 | S. cerevisiae deletion strains, locus YOR316C, strain cot1, active compounds read low 1.01 | S. cerevisiae deletion strains, locus YPL051W, strain arl3, active compounds read low 1.03 | S. cerevisiae deletion strains, locus YPL055C, strain LGE1, active compounds read low 1.05 and 1.03 | S. cerevisiae deletion strains, locus YPL078C, strain atp4, active compounds read low 1.01 | S. cerevisiae deletion strains, locus YPL106C, strain sse1, active compounds read low 0.952 | S. cerevisiae deletion strains, locus YPL240C, strain hsp82, active compounds read low 0.981 | S. cerevisiae deletion strains, locus YPL241C, strain CIN2, active compounds read low 1 and 1.01 | S. cerevisiae deletion strains, locus YPL256C, strain CLN2, active compounds read low 0.956 | S. cerevisiae deletion strains, locus YPR119W, strain clb2, active compounds read low 1.02 | S. cerevisiae deletion strains, locus YPR141C, strain kar3, active compounds read low 1.01 | S. cerevisiae deletion strains, locus YPR163C, strain tif3, active compounds read low 1.02 | S. cerevisiae deletion strains, locus YPR167C, strain met16, active compounds read low 1.01 | S. cerevisiae deletion strains, strain wtn01, active compounds read low 1.03 | S. cerevisiae strains, strain wild type, active compounds read low 1.02
